Among all 5,500 compounds or so, about 2,000 (36%) were called active. About 18% were inconclusive and are not listed. Cut-off read from the data, not from the text of the source: active = normalized growth mostly below about 0.91 (no sharp cut-off); inconclusive = no clear call, values can overlap the other calls; inactive = mostly above about 0.92. The list shows a part of the results.
Experiment: chemical genetic growth profiling, strain panel (AID 1159580);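 note: tested at 20 µM; growth read once vehicle control cultures reached saturation at 30 °C; 1 = growth at the plate median or of vehicle wells; lower values mean less growth of the strain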
Details: S. cerevisiae deletion strains, growth OD

Measured: normalized growth

CN=C(NC#N)NCCSCc1nc(N=C(N)N)cs1
inactive: locus YAL021C, strain ccr4, active compounds read low 0.966 | locus YAL026C, strain drs2, active compounds read low 0.981 | locus YAL030W, strain snc1, active compounds read low 0.998 | locus YBL061C, strain skt5, active compounds read low 0.988 | locus YBR009C, strain hhf1, active compounds read low 0.99 | locus YBR023C, strain chs3, active compounds read low 0.991 | locus YBR171W, strain sec66, active compounds read low 0.975 | locus YBR231C, strain swc5, active compounds read low 0.986 | locus YBR279W, strain paf1, active compounds read low 0.99 | locus YCL011C, strain gbp2, active compounds read low 0.966 | locus YCL016C, strain dcc1, active compounds read low 0.984 | locus YCL061C, strain MRC1, active compounds read low 0.974 | locus YCL069W, strain vba3, active compounds read low 0.978 | locus YCR088W, strain abp1, active compounds read low 0.967 | locus YDL005C, strain med2, active compounds read low 0.986 | locus YDL040C, strain nat1, active compounds read low 0.994 | locus YDR001C, strain nth1, active compounds read low 0.978 | locus YDR069C, strain doa4, active compounds read low 0.988 | locus YDR137W, strain rgp1, active compounds read low 0.977 | locus YDR159W, strain sac3, active compounds read low 0.985 | locus YDR195W, strain ref2 0.957 | locus YDR297W, strain sur2, active compounds read low 0.976 | locus YDR334W, strain swr1, active compounds read low 0.944 | locus YDR335W, strain msn5, active compounds read low 0.974 | locus YDR392W, strain spt3, active compounds read low 0.977 | locus YEL003W, strain gim4, active compounds read low 0.977 | locus YEL037C, strain rad23, active compounds read low 0.937 | locus YEL061C, strain CIN8 (second series), active compounds read low 0.979 | locus YER015W, strain faa2, active compounds read low 0.981 | locus YER016W, strain bim1, active compounds read low 0.99 | locus YER111C, strain swi4, active compounds read low 0.993 | locus YER155C, strain BEM2 (second series), active compounds read low 0.99 | locus YFR010W, strain ubp6, active compounds read low 0.96 | locus YGL167C, strain pmr1, active compounds read low 0.982 | locus YGL173C, strain kem1, active compounds read low 0.983 | locus YGL227W, strain vid30, active compounds read low 0.981 | locus YGL240W, strain doc1, active compounds read low 0.991 | locus YGL253W, strain hxk2, active compounds read low 0.998 | locus YHR013C, strain ard1, active compounds read low 0.97 | locus YHR027C, strain rpn1, active compounds read low 0.984 | locus YHR142W, strain chs7, active compounds read low 0.947 | locus YJL092W, strain hpr5, active compounds read low 0.978 | locus YJL095W, strain BCK1 (second series), active compounds read low 0.984 | locus YJL115W, strain asf1, active compounds read low 0.959 | locus YJL129C, strain trk1, active compounds read low 0.971 | locus YJL154C, strain vps35, active compounds read low 0.979 | locus YJL164C, strain tpk1, active compounds read low 0.989 | locus YJL166W, strain qcr8, active compounds read low 0.987 | locus YJL187C, strain SWE1, active compounds read low 0.985 | locus YKL160W, strain elf1, active compounds read low 0.975 | locus YKR026C, strain gcn3, active compounds read low 0.963 | locus YKR091W, strain srl3, active compounds read low 0.986 | locus YLL001W, strain dnm1, active compounds read low 0.985 | locus YLL026W, active compounds read low 0.98 | locus YLL041C, strain sdh2, active compounds read low 0.973 | locus YLR027C, strain aat2, active compounds read low 0.984 | locus YLR221C, strain rsa3, active compounds read low 0.987 | locus YLR258W, strain gsy2, active compounds read low 0.996 | locus YLR262C, strain YPT6 (second series), active compounds read low 0.984 | locus YLR320W, strain mms22, active compounds read low 0.99 | locus YLR342W, strain FKS1, active compounds read low 0.987 | locus YLR357W, strain rsc2, active compounds read low 0.977 | locus YLR370C, strain arc18, active compounds read low 0.983 | locus YLR384C, strain iki3, active compounds read low 0.991 | locus YML120C, strain ndi1, active compounds read low 0.949 | locus YMR058W, strain fet3, active compounds read low 0.966 | locus YMR125W, strain sto1, active compounds read low 0.992 | locus YMR129W, active compounds read low 0.981 | locus YMR205C, strain PFK2, active compounds read low 0.994 | locus YMR231W, strain pep5, active compounds read low 0.984 | locus YNL071W, strain lat1, active compounds read low 0.977 | locus YNL209W, strain ssb2, active compounds read low 0.982 | locus YNL248C, strain rpa49, active compounds read low 0.94 | locus YNL322C, strain KRE1 (second series), active compounds read low 0.984 | locus YNR049C, strain mso1, active compounds read low 0.982 | locus YOR001W, strain rrp6, active compounds read low 0.975 | locus YOR070C, strain gyp1, active compounds read low 0.999 | locus YOR080W, strain dia2, active compounds read low 0.974 | locus YOR083W, strain WHI5, active compounds read low 0.975 | locus YOR106W, strain vam3, active compounds read low 0.983 | locus YOR265W, strain rbl2, active compounds read low 0.991 | locus YOR270C, strain vph1, active compounds read low 0.983 | locus YOR290C, strain snf2, active compounds read low 1.01 | locus YPL051W, strain arl3, active compounds read low 0.981 | locus YPL078C, strain atp4, active compounds read low 0.976 | locus YPL106C, strain sse1, active compounds read low 0.984 | locus YPL240C, strain hsp82, active compounds read low 0.971
